# Experimental data taken from ChEMBL document CHEMBL3988442, “University of Dundee, Small-Polar-MMV Screening Library” (2021).
# For some assays here: Results with a measured potency or affinity are listed apart.
# Experiments:
# Set-up in all cases: scale not given: direction of the effect not stated beside the values
# [1] = molecular target: Protein translocase subunit SecA (Escherichia coli (strain K12)) (UniProt P10408); experiment: Assay to Identify E. coli SecA ATPase Inhibitors; format: functional; conditions: 30 µM
# Chain of Protein translocase subunit SecA (Escherichia coli (strain K12)) (P10408 whole entry): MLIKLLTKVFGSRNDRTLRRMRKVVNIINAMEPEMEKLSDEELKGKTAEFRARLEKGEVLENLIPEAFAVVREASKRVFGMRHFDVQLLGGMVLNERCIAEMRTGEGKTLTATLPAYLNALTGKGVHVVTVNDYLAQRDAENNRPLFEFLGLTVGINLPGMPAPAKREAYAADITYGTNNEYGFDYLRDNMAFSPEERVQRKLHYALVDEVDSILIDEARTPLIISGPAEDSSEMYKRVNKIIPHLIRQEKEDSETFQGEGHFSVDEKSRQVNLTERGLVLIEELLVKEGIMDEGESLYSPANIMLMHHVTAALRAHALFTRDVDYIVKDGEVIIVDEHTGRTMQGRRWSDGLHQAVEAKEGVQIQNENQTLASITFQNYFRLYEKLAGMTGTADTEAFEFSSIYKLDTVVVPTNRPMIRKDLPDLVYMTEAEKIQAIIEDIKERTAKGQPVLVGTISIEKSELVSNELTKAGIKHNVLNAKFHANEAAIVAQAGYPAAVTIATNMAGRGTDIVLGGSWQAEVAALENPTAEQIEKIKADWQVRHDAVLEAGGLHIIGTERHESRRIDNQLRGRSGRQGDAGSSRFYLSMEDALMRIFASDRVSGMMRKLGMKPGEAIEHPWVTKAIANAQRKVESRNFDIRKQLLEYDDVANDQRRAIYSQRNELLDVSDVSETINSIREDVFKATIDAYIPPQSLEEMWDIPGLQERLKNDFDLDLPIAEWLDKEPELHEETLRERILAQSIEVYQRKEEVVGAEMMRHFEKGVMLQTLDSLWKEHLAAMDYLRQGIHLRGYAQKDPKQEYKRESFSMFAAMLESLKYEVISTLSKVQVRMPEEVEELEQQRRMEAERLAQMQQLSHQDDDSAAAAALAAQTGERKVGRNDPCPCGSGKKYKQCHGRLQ
# [2] = molecular target: T1, Ubiquitin-activating enzyme e1, putative (Leishmania donovani (strain BPK282A1)) (UniProt E9BSI1); experiment: Leishmania donovani Ubiquitin Activating Enzyme (LdE1); format: functional; conditions: 30 µM
# T1 sequence (whole entry): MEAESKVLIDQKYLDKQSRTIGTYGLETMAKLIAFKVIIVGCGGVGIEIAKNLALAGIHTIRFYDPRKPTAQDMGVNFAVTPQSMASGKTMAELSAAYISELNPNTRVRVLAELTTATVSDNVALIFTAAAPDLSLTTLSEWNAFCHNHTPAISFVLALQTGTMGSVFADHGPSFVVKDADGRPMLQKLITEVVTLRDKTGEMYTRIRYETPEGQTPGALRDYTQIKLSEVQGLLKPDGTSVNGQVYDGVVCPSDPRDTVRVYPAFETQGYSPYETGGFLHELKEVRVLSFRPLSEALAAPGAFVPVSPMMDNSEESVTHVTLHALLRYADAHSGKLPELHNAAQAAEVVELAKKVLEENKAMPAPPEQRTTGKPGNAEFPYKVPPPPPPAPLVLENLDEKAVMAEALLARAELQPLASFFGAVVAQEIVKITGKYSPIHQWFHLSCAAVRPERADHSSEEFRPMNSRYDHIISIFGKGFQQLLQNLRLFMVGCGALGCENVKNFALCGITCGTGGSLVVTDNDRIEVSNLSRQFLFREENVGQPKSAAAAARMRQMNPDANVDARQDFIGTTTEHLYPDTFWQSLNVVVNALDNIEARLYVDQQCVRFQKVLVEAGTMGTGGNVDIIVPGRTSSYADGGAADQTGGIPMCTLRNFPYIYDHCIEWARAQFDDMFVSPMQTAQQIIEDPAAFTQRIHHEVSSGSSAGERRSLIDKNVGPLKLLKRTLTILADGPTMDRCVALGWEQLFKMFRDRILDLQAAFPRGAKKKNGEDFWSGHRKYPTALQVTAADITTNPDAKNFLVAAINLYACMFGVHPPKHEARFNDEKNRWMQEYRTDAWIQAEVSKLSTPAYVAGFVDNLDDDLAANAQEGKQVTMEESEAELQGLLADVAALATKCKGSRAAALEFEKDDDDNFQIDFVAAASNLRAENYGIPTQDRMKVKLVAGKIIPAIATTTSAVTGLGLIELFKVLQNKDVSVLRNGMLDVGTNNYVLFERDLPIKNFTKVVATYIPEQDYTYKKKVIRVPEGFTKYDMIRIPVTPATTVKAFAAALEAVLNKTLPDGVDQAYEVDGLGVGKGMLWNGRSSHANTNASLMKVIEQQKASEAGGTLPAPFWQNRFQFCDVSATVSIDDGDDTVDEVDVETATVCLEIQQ
# [3] = molecular target: AMP-activated protein kinase, AMPK (Homo sapiens) (UniProt P54646+O43741+P54619+Q9UGJ0+Q9Y478+Q13131+Q9UGI9); experiment: AMP-dependent Kinase enzyme assay. An in vitro enzyme assay that detects ADP turnover that is directly proportional to AMPK activity. This uses naive AMPK that is activated during the assay with MK-8722; format: functional; conditions: 30 µM
# [4] = molecular target: Sialic acid-binding Ig-like lectin 9 (Homo sapiens) (UniProt Q9Y336); experiment: Hs-Siglec9 ALPHAscreen SOP 20170721; conditions: 10 µM
# Chain of Sialic acid-binding Ig-like lectin 9 (Homo sapiens) (Q9Y336 whole entry): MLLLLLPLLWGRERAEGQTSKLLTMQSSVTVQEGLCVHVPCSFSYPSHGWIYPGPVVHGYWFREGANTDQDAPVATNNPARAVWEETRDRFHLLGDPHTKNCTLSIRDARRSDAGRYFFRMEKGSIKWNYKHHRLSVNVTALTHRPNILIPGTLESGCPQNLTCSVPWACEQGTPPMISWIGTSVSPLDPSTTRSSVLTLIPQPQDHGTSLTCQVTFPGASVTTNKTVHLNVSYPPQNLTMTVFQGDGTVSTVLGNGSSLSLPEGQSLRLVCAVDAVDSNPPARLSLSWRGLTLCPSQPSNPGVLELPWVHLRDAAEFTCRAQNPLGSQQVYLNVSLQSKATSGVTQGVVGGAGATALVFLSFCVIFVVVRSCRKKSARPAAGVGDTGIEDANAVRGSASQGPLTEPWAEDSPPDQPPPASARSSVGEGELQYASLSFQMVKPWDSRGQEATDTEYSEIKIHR
# Trypanosoma cruzi = experiment: Trypanosoma cruzi phosphomannomutase and mannose-1-phosphate guanylyltransferase assay; format: functional; conditions: 10 µM
# [5] = molecular target: T2, Arginase-2, mitochondrial (Homo sapiens) (UniProt P78540); experiment: in vitro enzyme assay to detect the production of urea directly proportional to the activity of Arginase II; format: functional; conditions: 33.3 µM; also: in the data most compounds retested in dose-response had high values
# T2 sequence (whole entry): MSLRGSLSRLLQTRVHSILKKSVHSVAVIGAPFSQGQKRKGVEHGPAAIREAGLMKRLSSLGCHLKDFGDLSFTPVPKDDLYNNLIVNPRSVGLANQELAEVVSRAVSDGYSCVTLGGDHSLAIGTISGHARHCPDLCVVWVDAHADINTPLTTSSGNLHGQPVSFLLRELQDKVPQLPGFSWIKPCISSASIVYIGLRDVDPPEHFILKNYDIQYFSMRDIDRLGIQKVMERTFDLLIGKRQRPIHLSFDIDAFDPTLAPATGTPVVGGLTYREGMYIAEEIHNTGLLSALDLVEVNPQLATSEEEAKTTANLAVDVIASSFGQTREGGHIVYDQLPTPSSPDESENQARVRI
# [6] = molecular target: T3, Proteasome subunit beta (Trypanosoma cruzi) (UniProt O96673); experiment: Trypanosoma cruzi proteasome chymotrypsin-like activity (TcProtChymo) assay.; also: in the data most compounds retested in dose-response had high values; format: functional; conditions: 9.37 µM
# T3 sequence (whole entry): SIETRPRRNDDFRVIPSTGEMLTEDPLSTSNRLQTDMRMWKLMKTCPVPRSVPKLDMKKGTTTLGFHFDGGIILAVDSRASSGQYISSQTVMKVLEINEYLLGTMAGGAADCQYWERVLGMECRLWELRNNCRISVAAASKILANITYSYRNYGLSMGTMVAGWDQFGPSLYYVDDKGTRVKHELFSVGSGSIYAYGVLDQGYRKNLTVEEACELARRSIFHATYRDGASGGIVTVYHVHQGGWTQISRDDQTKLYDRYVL
# Homo sapiens = species on record: Homo sapiens; experiment: To identify inhibition of the IFN signalling (Jak-Stat) pathway via expression of an eGFP reporter gene under the control of an IFN-stimulated response element (ISRE) containing MxA promoter.; format: functional; conditions: 30 µM
# [7] = molecular target: T4, Tyrosyl-tRNA synthetase, putative (Trypanosoma cruzi (strain CL Brener)) (UniProt Q4DSP6); experiment: Trypanosoma cruzi tyrosyl tRNA synthetase (TcYRS) _High Tyrosine SOP; format: functional; conditions: 30 µM; also: in the data most compounds retested in dose-response had high values
# T4 sequence (whole entry): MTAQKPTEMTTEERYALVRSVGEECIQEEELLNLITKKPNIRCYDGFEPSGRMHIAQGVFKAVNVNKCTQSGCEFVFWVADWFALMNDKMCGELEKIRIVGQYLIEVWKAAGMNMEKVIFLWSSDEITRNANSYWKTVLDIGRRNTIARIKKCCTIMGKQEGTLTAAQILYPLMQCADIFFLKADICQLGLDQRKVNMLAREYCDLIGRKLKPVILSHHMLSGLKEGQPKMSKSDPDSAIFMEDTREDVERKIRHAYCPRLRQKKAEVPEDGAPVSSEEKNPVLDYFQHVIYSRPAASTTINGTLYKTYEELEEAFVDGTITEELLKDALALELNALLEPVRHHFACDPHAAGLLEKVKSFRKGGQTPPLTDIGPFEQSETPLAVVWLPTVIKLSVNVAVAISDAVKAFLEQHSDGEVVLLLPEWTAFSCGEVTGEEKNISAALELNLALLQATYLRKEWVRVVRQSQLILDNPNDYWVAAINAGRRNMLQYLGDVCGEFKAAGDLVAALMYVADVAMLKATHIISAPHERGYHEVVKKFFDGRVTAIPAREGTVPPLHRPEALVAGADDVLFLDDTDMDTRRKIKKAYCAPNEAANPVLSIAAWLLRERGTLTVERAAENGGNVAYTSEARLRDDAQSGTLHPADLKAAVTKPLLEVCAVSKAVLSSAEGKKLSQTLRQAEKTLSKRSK
# [8] = molecular target: T4, Tyrosyl-tRNA synthetase, putative (Trypanosoma cruzi (strain CL Brener)); experiment: Trypanosoma cruzi tyrosyl tRNA synthetase (TcYRS) SOP; format: functional; conditions: 30 µM
# [9] = molecular target: Chromo domain-containing protein 1 (Saccharomyces cerevisiae (strain ATCC 204508 / S288c) (Baker's yeast)) (UniProt P32657); experiment: ScCHD-1 Enzyme Inhibition Assay; format: functional; conditions: 30 µM; also: in the data most compounds retested in dose-response had high values
# Chain of Chromo domain-containing protein 1 (Saccharomyces cerevisiae (strain ATCC 204508 / S288c) (Baker's yeast)) (P32657 whole entry, the tested form may be a part): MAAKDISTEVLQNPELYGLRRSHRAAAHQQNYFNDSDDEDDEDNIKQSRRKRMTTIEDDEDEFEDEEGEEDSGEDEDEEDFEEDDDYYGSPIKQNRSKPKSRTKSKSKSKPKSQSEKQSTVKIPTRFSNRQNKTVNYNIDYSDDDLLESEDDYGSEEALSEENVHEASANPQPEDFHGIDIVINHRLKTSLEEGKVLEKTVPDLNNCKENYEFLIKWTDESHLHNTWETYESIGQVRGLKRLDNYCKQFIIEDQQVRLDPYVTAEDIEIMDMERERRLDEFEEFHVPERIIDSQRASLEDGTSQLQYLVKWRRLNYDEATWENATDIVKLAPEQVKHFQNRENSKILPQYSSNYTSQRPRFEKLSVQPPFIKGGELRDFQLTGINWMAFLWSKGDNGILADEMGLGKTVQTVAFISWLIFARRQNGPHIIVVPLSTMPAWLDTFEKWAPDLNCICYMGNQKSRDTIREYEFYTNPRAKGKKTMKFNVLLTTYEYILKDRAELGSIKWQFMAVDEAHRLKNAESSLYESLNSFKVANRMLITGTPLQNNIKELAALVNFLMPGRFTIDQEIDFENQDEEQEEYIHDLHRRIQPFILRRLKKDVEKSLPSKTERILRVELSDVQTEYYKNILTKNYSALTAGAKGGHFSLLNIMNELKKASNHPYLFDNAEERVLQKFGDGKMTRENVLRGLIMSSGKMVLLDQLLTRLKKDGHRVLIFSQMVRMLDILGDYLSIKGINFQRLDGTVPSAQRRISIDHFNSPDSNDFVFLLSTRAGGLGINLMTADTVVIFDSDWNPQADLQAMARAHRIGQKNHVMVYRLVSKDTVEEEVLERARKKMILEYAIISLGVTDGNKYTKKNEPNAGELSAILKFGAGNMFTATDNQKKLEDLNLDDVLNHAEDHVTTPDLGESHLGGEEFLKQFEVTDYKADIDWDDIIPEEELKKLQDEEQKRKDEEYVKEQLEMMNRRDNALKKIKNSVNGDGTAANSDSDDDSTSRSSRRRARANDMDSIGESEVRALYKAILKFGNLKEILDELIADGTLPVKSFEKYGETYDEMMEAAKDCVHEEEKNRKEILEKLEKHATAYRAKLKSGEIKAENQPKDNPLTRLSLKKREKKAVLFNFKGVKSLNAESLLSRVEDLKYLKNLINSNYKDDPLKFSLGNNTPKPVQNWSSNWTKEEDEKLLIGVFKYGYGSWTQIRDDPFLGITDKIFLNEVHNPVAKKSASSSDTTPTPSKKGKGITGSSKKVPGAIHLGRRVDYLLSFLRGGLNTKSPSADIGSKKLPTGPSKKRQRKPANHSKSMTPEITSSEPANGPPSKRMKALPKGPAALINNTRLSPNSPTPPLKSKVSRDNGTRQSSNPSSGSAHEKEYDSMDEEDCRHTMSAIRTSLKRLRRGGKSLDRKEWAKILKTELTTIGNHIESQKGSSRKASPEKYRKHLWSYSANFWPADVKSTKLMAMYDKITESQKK
Compound,Percent Effect [1] [%],Percent Effect [2] [%],Percent Effect [3] [%],Percent Effect [4] [%],Percent Effect (Trypanosoma cruzi) [%],Percent Effect [5] [%],Percent Effect [6] [%],Percent Effect (Homo sapiens) [%],Percent Effect [7] [%],Percent Effect [8] [%],Percent Effect [9] [%]
CNS(=O)(=O)c1cccc(CNC(=O)c2c(C)nn(C)c2C)c1,-5.54,11.4,-3.57,-3.8,-2.15,1.07,9.78,30.5,-1.04,2.53,-12.7
CN1CCCC1CNC(=O)CCCOc1ccc(F)cc1 (stereo unspecified),-1.24,0,7.48,11.7,4.7,-3.83,0.835,-4.13,4.41,7.32,-3.92
O=c1ccc2c(n1CCN1CCCC1)CCN(Cc1ccoc1)CC2,-1.68,8.22,-4.13,13.3,7.94,-9.58,10.7,19.6,8.33,13.6,-2.06
Cc1cn(CC(=O)NC2CCN(S(C)(=O)=O)CC2)c2ccccc12,-4.19,0,0.231,-6.08,-2.44,1.74,3.18,0.23,2.15,8.64,-4.9
CNC(=O)[C@@]12CCC3(CCN(C(C)=O)CC3)[C@@H]1CN(S(C)(=O)=O)C2,-4.16,8.11,-2.4,-2.81,-4.01,4.22,-0.0858,1.1,5.38,6.17,-3.18
N#CC(Sc1nnnn1C1CCOCC1)C1CCCCC1 (stereo unspecified),-4.28,2.67,0.0297,9.31,-5.55,0.521,7.32,-0.799,3.83,6.17,-4.6
CCc1noc(C(C)N2CCN(Cc3ncc(C(C)(C)C)o3)CC2)n1 (stereo unspecified),1.4,28.9,-4.2,-2.15,-3.38,0.383,15,26,3.43,9.76,-10.7
Cc1csc(CNC(=O)NCCc2ccc3c(c2)OCCO3)n1,-5.64,13,-2.69,-16.2,7.93,-3.58,13.5,8.98,4.76,23.5,-17.6
O=C(NCCc1cccc(O)c1)NC1CCN(c2ccccc2)C1=O (stereo unspecified),-7.43,0,2.02,-1.23,-2.82,1.04,11.7,-6.77,-1.64,1.24,-4.31
COc1ccc(F)cc1C(C)NC(=O)Nc1nnc(C)s1 (stereo unspecified),-1.41,10.8,-8.69,27.9,4.99,13.7,9.7,17.2,5.38,16.1,3.4
Cc1cn2c(n1)CCC(NC(=O)c1cnc(C)nc1C(C)C)C2 (stereo unspecified),-4.68,10.4,-12.2,12.9,3.23,1.9,3.48,1.24,10.5,18.8,-16.9
O=C(c1cccc(S(=O)(=O)NCCCc2ncc[nH]2)c1)N1CCOCC1,-1.26,5.48,-0.693,-4.52,-7.05,4.09,13.8,5.99,2.15,7.5,-3.79
CN(C(=O)CCNC(=O)NC1CCCCC1)c1ccccc1,-3.57,21.1,-2.45,-10.2,3.21,-1.18,14.3,8.02,3.19,13,-0.404
CSCCNC(=O)c1ccc(OC2CCN(CC(C)(C)C)CC2)c(Cl)c1,-3.94,8.11,-0.678,31.3,7.53,0.248,7.47,-3.54,2.15,8.64,-9.27
CN(C)C(=O)[C@@H]1CCO[C@@H]2CCN(CCc3ccccc3)C[C@@H]21,-1.12,10.8,-3.68,0.659,2.15,38.8,9.21,0.342,-4.95,15.8,-6.78
Cc1ncccc1NC(=O)[C@H]1C[C@@H]2CCN(Cc3nccs3)C[C@@H]2O1,0.0943,10.8,6.53,-5.38,0.293,2.23,24.4,1.37,7.57,17.9,-3.63
